Shiga inhibitor = A qHTS for Small Molecule Inhibitors of Shiga Toxin. inhibition, % at 38.7 µM. Vero cells, Shiga toxin protein synthesis inhibition reporter. actives 9.2% (n = 290,000); in the data active = inhibition mostly above about 28%, no sharp cut-off; inactive = mostly below about 43%; also: 0% is about no effect
HCV inhibitor = qHTS Assay for Inhibitors of Hepatitis C Virus (HCV) | Huh7.5.1 HCVcc-Cre infection, luciferase reporter, 44 h | Potency, µM (highest dose often 41.8 µM), inactives show top-dose activity change, negative = inhibition, usual class: inhibitors | actives 3.4% (n = 340,000); also: potency is read from the fitted curve at half-maximal effect; % is scaled to controls: 0 for no effect and ±100 for the full control effect
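Luciferase read-out (15 sec integration) after a 15 min room-temperature substrate step quantifies HCVcc-Cre infection. Cells, 1,000 per well, had compound added 4 h post-plating, then virus at ~0.5 moi, and were cultured 44 h.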
Pf growth 48h = Primary qHTS for delayed death inhibitors of the malarial parasite plastid, 48 hour incubation; P. falciparum luciferase growth in erythrocytes, 48 h; Potency, µM (highest dose often 28.7 µM), without a hit: at the highest dose activity change, negative = inhibition, hits mostly inhibitors; actives 5.9% (n = 310,000); AID 504832, 2011; also: potency is read from the fitted curve at half-maximal effect; % is scaled to controls: 0 for no effect and ±100 for the full control effect
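Firefly luciferase activity from engineered P. falciparum reports growth; inhibitors lower the luminescent signal. Cultures contained 2% hematocrit erythrocytes at 0.1% final parasitemia.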
AMA1 RON2 block = qHTS for Inhibitors of AMA1-RON; Towards Development of Antimalarial Drug Lead: Primary Screen; AlphaScreen AMA1-biotinylated RON2 peptide binding; Potency, µM (titrated, usually from 58.2 µM), for inactives: top-dose activity change, negative = inhibition, most hits filed as inhibitors; actives 0.2% (n = 360,000); AID 720542, 2013;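 also: potency is read from the fitted curve at half-maximal effect; 0% = vehicle wells and -100% = peptide control; nearly all actives have a fitted effect of over 45% in size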
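AMA1 (3D7) with his tag at 25 nM final met compounds first, then biotinylated RON2 peptide at 25 nM; detection used donor plus acceptor beads, 10 µg/mL apiece, read by AlphaScreen after 30 min at room temperature.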
Pf growth 96h = Primary qHTS for delayed death inhibitors of the malarial parasite plastid, 96 hour incubation; actives 6.9% (n = 320,000); P. falciparum luciferase reporter growth, 96 h; Potency, µM (doses to about 28.7 µM), inactives show top-dose activity change, negative = inhibition, most hits filed as inhibitors; also: potency is read from the fitted curve at half-maximal effect; % is scaled to controls: 0 for no effect and ±100 for the full control effect
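Two parasite generations (96 h, 37 C, 5% CO2) of compound exposure in infected erythrocytes (0.05% parasitemia, 2% hematocrit). Luciferase-reporter P. falciparum; decreased luminescence indicates inhibited growth, aimed at apicoplast-acting delayed death.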
Cycloheximide cs = Cycloheximide Counterscreen for Small Molecule Inhibitors of Shiga Toxin. cell reporter, cycloheximide protein synthesis inhibition counterscreen. max response, %. actives 12% (n = 300,000); in the data active = max response mostly above about 13%, no sharp cut-off; inactive = mostly below about 14%; also: read at 38.3 µM for the half of the compounds with a filed dose; 0% is about no effect
The depositor's hits bear a star; ? = inconclusive; / = not tested or not shown; [ ] = another dose, or the depositor's remark. A selection: hits, their analogues and other compounds. The true share with any hit is near 21%. Unless noted, calls follow the shape of the dose curve; as a rule, active = well fitted curve in the direction sought with a large enough effect; inconclusive = small, poorly fitted or top-dose-only effect, or another doubt; inactive = no such curve, though single readings can be large; an effect the other way counts as inactive or inconclusive.

SMILES | Shiga inhibitor | HCV inhibitor | Pf growth 48h | AMA1 RON2 block | Pf growth 96h | Cycloheximide cs
Cc1cccc(C(=O)Nc2cccc(C(=O)N3CCOCC3)c2)c1 | 8.6 | 2.4% | / | 0.2% | 138.1% | 18.6
COc1ccc2nc(N3CCCC(C(=O)NCCc4ccc(OC)c(OC)c4)C3)sc2c1 (centres undefined) | 95.1* | ? | 0.0% | 3.5% | ? | 17.0*
O=C1c2cccnc2C(Nc2ccc(F)c(Cl)c2)N1Cc1cccs1 (centres undefined) | -9.2 | -5.1% | 3.4% | -1.9% | 56.0% | -2.3
CS(=O)(=O)c1ccc2nc(NC(=O)c3ccccc3Br)sc2c1 | 70.2* | -17.6% | 102.0% | 7.4% | 168.3% | 37.3*
CN(C)CCNc1ncnc2c1sc1nc(N3CCOCC3)c3c(c12)CC(C)(C)SC3 | -15.2 | 10µM* | ? | ? | ? | -8.4
COc1ccc(CC(=O)N(CCC2=CCCCC2)c2c(N)n(Cc3ccccc3)c(=O)[nH]c2=O)cc1 | / | / | / | -5.7% | / | /
Cn1c(=O)c([N+](=O)[O-])c(N2CCSCC2)c2ccccc21 | -3.4 | ? | -10.2% | -1.3% | ? | 8.6
CCOC(=O)C1(CCOc2ccccc2)CCN(CC(O)CO)CC1 (centres undefined) | 0.3 | -11.0% | ? | -4.8% | ? | 1.9
O=C(COc1ccc([N+](=O)[O-])cc1Cl)N1CCOCC1 | -11.7 | 5.6% | 21.2% | -2.2% | 19.5% | -7.0
COc1cc(CN2CC(=O)N(c3cc(Cl)ccc3C)C2=S)cc(OC)c1OC | -9.2 | -23.3% | 2.62µM* | -4.2% | -17.5% | -3.8
O=C1CCC(C(=O)N2CCN(c3ccccc3)CC2)CN1Cc1ccc(Cl)cc1 (centres undefined) | / | / | / | -5.4% | / | /
CCc1ccc(S(=O)(=O)NC(=S)NC2CCCCC2)cc1 | -8.3 | 16.1% | 30.9% | 75.4% | ? | -1.7
C/C=C\C(=O)Nc1cccc(C2=NOC3(C2)C[C@@H](C(N)=O)N(C(=O)COc2ccc(Cl)cc2)C3)c1 (some centres undefined) | 38.2 | -16.9% | ? | -0.8% | ? | -1.8
NCCNc1ccc(C(=O)N2c3ccccc3Sc3ccccc32)cc1[N+](=O)[O-] | -6.7 | 11.2µM* | ? | -26.7% | 81.2% | -5.8
CCCCNC(=S)N/N=C1\C(=O)c2cccc3cccc1c23 | -7.1 | -29.1% | / | 31.9% | 4.3% | 0.7
CCCCCOCC1CC(C/C(C)=N/NC(N)=S)C(=O)O1 (centres undefined) | 13.8 | ? | 11.2% | 49.4% | 24.8% | -3.4
CCOC(=O)/C(C#N)=C/c1c(N2CCN(c3ccccc3)CC2)nc2ccccn2c1=O | 17.7 | -0.6% | 22.7% | 0.0% | ? | 41.5*
O=C(/C=C/c1ccco1)NC(=S)Nc1cccc([N+](=O)[O-])c1 | 19.0 | ? | 11.7% | 7.7% | 78.7% | 22.7
CCOC(=O)CN(C(=O)CSc1nnc(CNc2ccc(F)cc2)n1C)c1ccccc1 | 8.6 | 9.7% | ? | -12.6% | / | -1.5
O=C(CN=C1NC(=O)C(c2ccccc2)(c2ccccc2)N1)NCc1ccc(F)cc1 | 17.6 | 7.0% | 6.2% | -26.6% | 16.6% | 13.2
Nc1nc(Sc2c([N+](=O)[O-])cc(C(F)(F)F)cc2[N+](=O)[O-])n[nH]1 | 48.3* | 0.6% | ? | -11.2% | ? | 10.7
O=C(CCCc1nc(-c2ccccc2)no1)NC1CCCCC1 | -5.8 | -3.2% | 4.6% | 11.6% | -0.5% | -3.2
CC(C)Oc1ccc(CCN=C(N)N=C(N)N)cc1Cl | 50.6* | -17.7% | 8.5% | 55.1% | ? | 28.6*
Cc1cc(C)cc(NC(=O)CN(C)CC(=O)N(CC(C)C)c2c(N)n(CC(C)C)c(=O)[nH]c2=O)c1 | / | -14.1% | ? | -6.8% | ? | /
CS(=O)(=O)Nc1nc2ccccc2[nH]1 | -2.8 | -7.8% | 8.4% | -2.3% | 56.9% | 4.4
SMILES | Shiga inhibitor | HCV inhibitor | Pf growth 48h | AMA1 RON2 block | Pf growth 96h | Cycloheximide cs
N#Cc1ccc(NC(=O)COC(=O)c2cccnc2Cl)cc1 | / | 23.2% | / | 1.4%[11.6 µM] | / | /
CC(C)COC(=O)N1CCCC1C(=O)O (centres undefined) | 5.0 | 3.16µM* | 0.1% | -1.8% | ? | -1.5
O=C(Nc1ccccc1Cl)c1cc(C2CCCCN2C(=O)c2cccs2)on1 (centres undefined) | / | / | / | -12.5% | / | /
N#CCN(CC#N)C(=O)C1c2ccccc2Oc2ccccc21 | 20.3 | 12.1% | -5.1% | 1.2% | 2.94µM* | -3.5
CCc1ccc(C2CC(c3ccccc3C)n3nc(N)nc3N2)cc1 (centres undefined) | -8.0 | 5.4% | 12.6% | -7.9% | 14.7µM* | -4.8
Cc1cc(/C=C2\SC(=S)N(C)C2=O)c(C)n1-c1ccccc1O | / | 7.08µM* | / | -17.4% | / | /
Cc1nc(C)c(-c2csc(NCc3ccccc3)n2)s1 | 30.8 | ? | ? | -12.5% | -8.7% | 32.6*
CCn1cc(CN2CCC(C(=O)Nc3ccc(Oc4ccccc4)nc3)CC2)cn1 | -15.8 | ? | -9.0% | 2.2% | -28.6% | -1.4
CCOc1ccc(N2C(=O)CC(Sc3n[nH]c(-c4ccccc4)n3)C2=O)cc1 (centres undefined) | 7.2 | 14.4% | 9.9% | 57.1% | 29.2% | -3.1
Nc1nnc(-c2ccc(Cl)cc2Cl)s1 | 57.7* | 7.1% | 61.2% | 3.1% | -2.1% | 23.2*
COc1cccc(C(=O)N2CCC(C(=O)NCc3ccco3)CC2)c1 | -17.7 | 8.9% | 18.6% | -3.0% | 16.8% | -1.2
O=C(NC(=O)c1ccc(Cl)cc1)OC1CCCCC1 | 63.1* | 17.0% | 13.4% | 3.5% | 23.6% | 48.4*
CNc1nc(-c2ccc3c(c2)CCN3C(=O)CC(C)(C)C)c(C)s1 | -2.4 | -15.7% | 21.9% | 39.7% | 14.4% | 7.2
O=C(CCCn1c(=S)[nH]c2cc3c(cc2c1=O)OCO3)N1CCN(c2ccccc2F)CC1 | -5.3 | ? | 7.2% | 48.4% | ? | -4.7
C#CCOCCOCCOCCNc1nc(N2CCN(C(=O)[C@H](Cc3cc4ccccc4[nH]3)n3cc([C@@H](N)C(C)CC)nn3)CC2)nc(N2CCN(C(=O)[C@H](Cc3cc4ccccc4[nH]3)n3cc([C@@H](N)Cc4ccc(O)cc4)nn3)CC2)n1 (some centres undefined) | -1.1 | / | ? | / | ? | -1.2
CC1CCC2(CC1)NC(=O)N(CC(=O)NC1CCCCC1C)C2=O (centres undefined) | / | 0.2% | / | 1.5% | / | /
Cc1ccc(Nc2nc3ccccc3[nH]2)nc1 | 53.5* | ? | 3.29µM* | ? | ? | 26.5*
CC(C)c1ccc(N(CC(=O)NC2CCCCC2)C(=O)CCC(=O)Nc2ccccn2)cc1 | 21.9 | 5.8% | ? | 15.1% | 24.9% | -2.5
Cc1ccc(C(=O)COc2ccccc2-c2ccccc2)cc1C | 23.1 | 4.7% | ? | 7.8% | ? | -1.6
Nc1nc(-c2ccc(NC(=O)c3ccco3)cc2)cs1 | 40.3* | ? | 11.2% | -9.9% | 123.4% | 16.9*
O=C1Nc2ccc(Cl)cc2C12Nc1ccccc1-c1nnc(SCc3ccccc3F)nc1O2 (centres undefined) | -48.4 | -6.9% | 11.7% | -6.6% | -14.3% | 28.3*
COc1cc(CN2CC(=O)N(c3ccc(C)c(C)c3)C2=S)cc(OC)c1OC | 2.7 | ? | 1.04µM* | -7.7% | 13.4% | -1.8
O=C(/C=C/c1ccc2c(c1)OCCCO2)c1ccccc1O | 170.6* | 7.0% | 199.0% | -28.3% | 234.0% | 77.9*
Cc1ccc(-c2nc3ccccn3c2C=O)cc1 | 65.7* | -16.2% | 52.9% | -4.5% | ? | 31.7*
CN(C)S(=O)(=O)c1ccc(Cl)c(C(=O)NC2CCCCCCC2)c1 | 4.0 | ? | 2.4% | 1.4% | ? | 2.1

Assay outcomes from PubChem BioAssay.
